From the supplement of paper PMC10849652
The full data set covers some 7,900 targets. This sample favours those with a hit. About 0.6% of all pairs of compound and target were hits.

Columns and labels:
Assay in all cases: log2 fold change, soluble protein after heating vs DMSO (PISA); higher = thermal stabilisation; K562 cells, 10 uM, 30 min; active = over 0.2 and 3.5 SD of the protein, either way, in both replicates (recomputed)
bafetinib = compound: Cc1ccc(NC(=O)c2ccc(CN3CC[C@H](N(C)C)C3)c(C(F)(F)F)c2)cc1Nc1nccc(-c2cncnc2)n1 [bafetinib]
Procedure, shortened: (§1)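 For each measurement, 10 μM compound was applied for 30 min to K562 cells at 2×10^6 cells/mL. Aliquots were heated for 3 min across 48°C-58°C, pooled, and extracted in PBS with 0.5% NP-40 at 4°C; the supernatant after 21,000xg for 90 min was soluble protein. This was quantified by TMTpro 16plex LC-MS/MS with channel sums equalised, and thermal stability was reported relative to control samples from duplicates, on a log2 fold-change scale.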

[1] = compound: Cc1cccc(CC(=O)N2CCc3c2ccc(-c2cn(C)c4ncnc(N)c24)c3F)n1
Procedure, shortened: as §1

nilotinib = compound: Cc1cn(-c2cc(NC(=O)c3ccc(C)c(Nc4nccc(-c5cccnc5)n4)c3)cc(C(F)(F)F)c2)cn1 [nilotinib]
Procedure, shortened: as §1

[2] = compound: Cc1nc(Nc2n[nH]c3c2CN(C(=O)N[C@H](CN(C)C)c2ccccc2)C3(C)C)c2sccc2n1
Procedure, shortened: as §1

dasatinib = compound: Cc1nc(Nc2ncc(C(=O)Nc3c(C)cccc3Cl)s2)cc(N2CCN(CCO)CC2)n1 [dasatinib]
Procedure, shortened: as §1

[3] = compound: Cc1ncc(-c2ccnc(Nc3ccc(S(C)(=O)=O)cc3)n2)n1C(C)C
Procedure, shortened: as §1

[4] = compound: Cn1cc(-c2ccc3c(c2)CCN3C(=O)Cc2cccc(C(F)(F)F)c2)c2c(N)ncnc21
Procedure, shortened: as §1

[5] = compound: Cn1cc(-c2ccc3nnc(C(F)(F)c4ccc5ncccc5c4)n3n2)cn1
Procedure, shortened: as §1

tipifarnib = compound: Cn1cncc1[C@@](N)(c1ccc(Cl)cc1)c1ccc2c(c1)c(-c1cccc(Cl)c1)cc(=O)n2C [tipifarnib]
Procedure, shortened: as §1

mubritinib = compound: FC(F)(F)c1ccc(/C=C/c2nc(COc3ccc(CCCCn4ccnn4)cc3)co2)cc1 [mubritinib]
Procedure, shortened: as §1

[6] = compound: NC(=O)Nc1cc(-c2cccc(F)c2)sc1C(=O)N[C@H]1CCCNC1
Procedure, shortened: as §1

[7] = compound: NC(=O)c1cnc(N[C@@H]2CCCC[C@@H]2N)nc1Nc1cccc(-n2nccn2)c1
Procedure, shortened: as §1

[8] = compound: NC1(c2ccc(-c3nc4ccn5c(=O)[nH]nc5c4cc3-c3ccccc3)cc2)CCC1
Procedure, shortened: as §1

[9] = compound: NCC(=O)Nc1ccc(-n2nc(C(F)(F)F)cc2-c2ccc3c(ccc4ccccc43)c2)cc1
Procedure, shortened: as §1

entinostat = compound: Nc1ccccc1NC(=O)c1ccc(CNC(=O)OCc2cccnc2)cc1 [entinostat]
Procedure, shortened: as §1

vorinostat = compound: O=C(CCCCCCC(=O)Nc1ccccc1)NO [vorinostat]
Procedure, shortened: as §1

citarinostat = compound: O=C(CCCCCCNC(=O)c1cnc(N(c2ccccc2)c2ccccc2Cl)nc1)NO [citarinostat]
Procedure, shortened: as §1

silmitasertib = compound: O=C(O)c1ccc2c(c1)nc(Nc1cccc(Cl)c1)c1ccncc12 [silmitasertib]
Procedure, shortened: as §1

[10] = compound: O=C1NC(=O)C(c2cnc3ccccn23)=C1c1cn2c3c(cc(F)cc13)CN(C(=O)N1CCCCC1)CC2
Procedure, shortened: as §1

[11] = compound: c1cc(OCCN2CCCCC2)cc(-c2n[nH]c3ccc(-c4nnc[nH]4)cc23)c1
Procedure, shortened: as §1

Measured: log2 fold change

SEC31A (UniProt O94979)
UniProt O94979, sequence (O94979 whole entry, looked up): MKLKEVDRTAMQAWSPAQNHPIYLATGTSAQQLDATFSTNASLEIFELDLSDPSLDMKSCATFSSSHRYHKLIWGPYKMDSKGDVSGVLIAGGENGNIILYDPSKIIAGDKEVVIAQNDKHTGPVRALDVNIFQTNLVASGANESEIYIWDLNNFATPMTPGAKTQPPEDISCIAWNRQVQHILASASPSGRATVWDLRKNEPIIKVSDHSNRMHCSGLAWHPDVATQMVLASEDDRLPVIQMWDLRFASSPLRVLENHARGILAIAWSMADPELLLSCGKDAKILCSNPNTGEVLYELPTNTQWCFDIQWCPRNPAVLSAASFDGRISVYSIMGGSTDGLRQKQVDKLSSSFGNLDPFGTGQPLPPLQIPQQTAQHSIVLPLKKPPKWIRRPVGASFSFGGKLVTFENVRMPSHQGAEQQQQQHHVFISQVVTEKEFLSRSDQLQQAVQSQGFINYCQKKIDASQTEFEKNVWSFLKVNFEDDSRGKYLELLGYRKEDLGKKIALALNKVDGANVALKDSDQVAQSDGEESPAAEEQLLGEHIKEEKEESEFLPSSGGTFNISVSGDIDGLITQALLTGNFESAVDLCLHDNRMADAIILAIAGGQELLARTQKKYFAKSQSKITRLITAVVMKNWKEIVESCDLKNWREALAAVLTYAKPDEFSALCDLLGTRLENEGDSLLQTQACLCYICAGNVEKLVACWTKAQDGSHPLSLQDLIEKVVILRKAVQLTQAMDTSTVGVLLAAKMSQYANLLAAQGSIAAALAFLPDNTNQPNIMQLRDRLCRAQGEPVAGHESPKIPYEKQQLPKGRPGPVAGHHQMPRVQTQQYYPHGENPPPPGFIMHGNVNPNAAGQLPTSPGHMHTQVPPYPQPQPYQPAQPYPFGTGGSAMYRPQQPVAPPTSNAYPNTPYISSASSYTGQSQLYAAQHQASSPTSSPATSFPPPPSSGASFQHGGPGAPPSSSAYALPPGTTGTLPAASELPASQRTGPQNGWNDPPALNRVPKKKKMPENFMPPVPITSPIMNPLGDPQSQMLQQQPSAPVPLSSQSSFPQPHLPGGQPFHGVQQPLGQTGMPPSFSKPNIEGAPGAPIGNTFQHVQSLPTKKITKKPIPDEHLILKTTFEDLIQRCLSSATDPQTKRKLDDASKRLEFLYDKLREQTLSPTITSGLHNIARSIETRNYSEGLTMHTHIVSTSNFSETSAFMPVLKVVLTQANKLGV
inactive: bafetinib 0.011 | [1] 0.019 | nilotinib -0.11 | [2] -0.042 | dasatinib -0.134 | [3] 0.054 | [4] -0.031 | [5] -0.057 | tipifarnib -0.065 | mubritinib 0.079 | [6] -0.078 | [7] -0.024 | [8] -0.022 | [9] -0.099 | entinostat 0.041 | vorinostat 0.003 | citarinostat 0.042 | silmitasertib 0.063 | [10] -0.048 | [11] 0.07

RPS27A (UniProt P62979)
inactive: bafetinib 0.147 | [1] 0.023 | nilotinib 0.056 | [2] 0.2 | dasatinib 0.119 | [3] 0.007 | [4] -0.172 | [5] 0 | tipifarnib 0.079 | mubritinib -0.121 | [6] 0.024 | [7] 0.16 | [8] 0.286 | [9] 0.177 | entinostat -0.047 | vorinostat -0.007 | citarinostat -0.211 | silmitasertib 0.05 | [10] 0.064 | [11] -0.06

RBM17 (UniProt Q96I25)
UniProt Q96I25, sequence (Q96I25 whole entry, looked up): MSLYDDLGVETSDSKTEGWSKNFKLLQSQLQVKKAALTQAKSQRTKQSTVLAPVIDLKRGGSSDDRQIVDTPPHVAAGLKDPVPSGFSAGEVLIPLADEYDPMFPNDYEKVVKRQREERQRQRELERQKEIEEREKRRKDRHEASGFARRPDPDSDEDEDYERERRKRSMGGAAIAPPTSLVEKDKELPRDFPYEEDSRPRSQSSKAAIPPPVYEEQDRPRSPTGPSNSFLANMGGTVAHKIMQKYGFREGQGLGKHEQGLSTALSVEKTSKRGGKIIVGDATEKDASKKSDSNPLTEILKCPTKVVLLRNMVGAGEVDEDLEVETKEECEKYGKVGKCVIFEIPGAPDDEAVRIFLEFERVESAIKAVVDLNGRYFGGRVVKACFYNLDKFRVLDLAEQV
inactive: bafetinib -0.056 | [1] 0.042 | nilotinib -0.095 | [2] -0.249 | dasatinib -0.108 | [3] 0.011 | [4] -0.067 | [5] -0.028 | tipifarnib -0.042 | mubritinib -0.148 | [6] 0.021 | [7] 0.037 | [8] 0.003 | [9] -0.07 | entinostat 0.08 | vorinostat 0.092 | citarinostat 0.056 | silmitasertib 0.036 | [10] 0.027 | [11] -0.127

SDCBP (UniProt O00560)
UniProt O00560, sequence (O00560 whole entry, looked up): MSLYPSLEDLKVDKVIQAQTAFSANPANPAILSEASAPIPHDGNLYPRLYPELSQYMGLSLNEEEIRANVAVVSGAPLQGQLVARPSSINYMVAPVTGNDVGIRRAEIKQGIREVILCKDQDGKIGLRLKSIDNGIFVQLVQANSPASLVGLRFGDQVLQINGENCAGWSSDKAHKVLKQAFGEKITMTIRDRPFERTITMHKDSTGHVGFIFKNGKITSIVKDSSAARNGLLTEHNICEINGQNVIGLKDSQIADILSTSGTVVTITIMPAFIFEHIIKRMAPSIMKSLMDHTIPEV
inactive: bafetinib -0.229 | [1] 0.038 | nilotinib 0.015 | [2] -0.021 | dasatinib -0.12 | [3] 0 | [4] -0.076 | [5] -0.058 | tipifarnib 0.018 | mubritinib 0.025 | [6] -0.027 | [7] -0.017 | [8] -0.207 | [9] -0.189 | entinostat 0.007 | vorinostat 0.063 | citarinostat -0.014 | silmitasertib 0.073 | [10] 0.028 | [11] -0.08

RIOK2 (UniProt Q9BVS4)
UniProt Q9BVS4, sequence (Q9BVS4 whole entry, looked up): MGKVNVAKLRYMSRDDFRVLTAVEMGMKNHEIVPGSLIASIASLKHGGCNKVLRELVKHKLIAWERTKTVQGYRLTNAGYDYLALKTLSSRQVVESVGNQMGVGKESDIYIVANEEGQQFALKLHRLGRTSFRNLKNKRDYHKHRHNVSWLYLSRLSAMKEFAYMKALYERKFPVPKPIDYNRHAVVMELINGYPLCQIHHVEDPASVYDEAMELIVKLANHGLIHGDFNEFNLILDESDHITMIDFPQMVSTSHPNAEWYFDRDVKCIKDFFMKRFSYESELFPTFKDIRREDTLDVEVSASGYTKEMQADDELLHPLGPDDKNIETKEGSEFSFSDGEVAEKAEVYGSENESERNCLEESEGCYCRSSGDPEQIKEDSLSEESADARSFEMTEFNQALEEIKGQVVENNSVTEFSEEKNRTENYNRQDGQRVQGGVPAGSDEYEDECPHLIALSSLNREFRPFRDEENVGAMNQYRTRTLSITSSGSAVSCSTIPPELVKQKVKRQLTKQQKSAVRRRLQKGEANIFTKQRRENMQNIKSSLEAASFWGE
active: [7] 0.351
inactive: bafetinib 0.27 | [1] 0.003 | nilotinib 0.094 | [2] 0.202 | dasatinib 0.013 | [3] 0.231 | [4] -0.041 | [5] -0.067 | tipifarnib -0.003 | mubritinib 0.014 | [6] -0.008 | [8] 0.04 | [9] 0.027 | entinostat -0.041 | vorinostat -0.044 | citarinostat -0.067 | silmitasertib 0.018 | [10] 0.086 | [11] -0.071

RSF1 (UniProt Q96T23)
UniProt Q96T23, sequence (Q96T23 whole entry, looked up): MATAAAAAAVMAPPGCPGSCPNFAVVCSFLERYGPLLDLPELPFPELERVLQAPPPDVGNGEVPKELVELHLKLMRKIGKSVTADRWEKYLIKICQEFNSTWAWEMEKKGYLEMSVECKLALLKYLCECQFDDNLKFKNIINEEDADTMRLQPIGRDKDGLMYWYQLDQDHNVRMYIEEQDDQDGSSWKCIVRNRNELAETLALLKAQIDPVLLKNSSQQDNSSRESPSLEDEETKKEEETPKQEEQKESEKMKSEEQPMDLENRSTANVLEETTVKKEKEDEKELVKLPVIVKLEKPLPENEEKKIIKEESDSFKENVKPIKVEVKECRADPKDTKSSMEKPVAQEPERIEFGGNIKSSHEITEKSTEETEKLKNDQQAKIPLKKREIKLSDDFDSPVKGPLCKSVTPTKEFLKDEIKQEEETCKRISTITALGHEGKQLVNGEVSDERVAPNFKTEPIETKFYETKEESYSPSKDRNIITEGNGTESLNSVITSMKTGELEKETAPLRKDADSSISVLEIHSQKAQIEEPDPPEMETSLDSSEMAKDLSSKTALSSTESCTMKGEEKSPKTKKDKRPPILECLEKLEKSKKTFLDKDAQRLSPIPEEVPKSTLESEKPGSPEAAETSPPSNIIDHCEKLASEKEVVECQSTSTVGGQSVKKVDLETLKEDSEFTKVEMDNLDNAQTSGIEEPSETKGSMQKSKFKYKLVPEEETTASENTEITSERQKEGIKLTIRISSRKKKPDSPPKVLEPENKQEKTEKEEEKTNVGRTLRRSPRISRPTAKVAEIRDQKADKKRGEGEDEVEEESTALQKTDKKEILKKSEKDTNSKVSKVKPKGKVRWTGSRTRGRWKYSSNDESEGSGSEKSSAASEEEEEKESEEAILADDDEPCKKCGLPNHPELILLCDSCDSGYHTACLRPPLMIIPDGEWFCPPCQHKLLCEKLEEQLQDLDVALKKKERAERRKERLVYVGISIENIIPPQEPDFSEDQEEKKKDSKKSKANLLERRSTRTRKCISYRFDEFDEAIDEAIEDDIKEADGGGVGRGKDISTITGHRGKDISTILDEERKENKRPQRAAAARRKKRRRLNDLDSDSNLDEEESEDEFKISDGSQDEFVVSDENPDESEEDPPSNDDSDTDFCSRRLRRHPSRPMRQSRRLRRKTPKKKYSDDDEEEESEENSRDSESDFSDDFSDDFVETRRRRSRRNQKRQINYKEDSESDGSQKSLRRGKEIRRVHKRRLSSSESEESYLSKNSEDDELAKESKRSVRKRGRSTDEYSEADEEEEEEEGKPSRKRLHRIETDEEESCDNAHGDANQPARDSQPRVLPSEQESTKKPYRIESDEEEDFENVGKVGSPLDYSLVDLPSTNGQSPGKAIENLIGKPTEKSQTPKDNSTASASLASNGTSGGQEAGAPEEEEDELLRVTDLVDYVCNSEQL
inactive: bafetinib 0.117 | [1] -0.027 | nilotinib 0.087 | [2] -0.102 | dasatinib -0.082 | [3] -0.096 | [4] 0.046 | [5] 0.079 | tipifarnib -0.222 | mubritinib 0.237 | [6] -0.17 | [7] -0.078 | [8] -0.246 | [9] -0.198 | entinostat 0.073 | vorinostat 0.028 | citarinostat -0.087 | silmitasertib 0.04 | [10] -0.182 | [11] 0.081

RAB5C isoform 2 (UniProt P51148)
UniProt P51148, sequence (P51148 whole entry, looked up): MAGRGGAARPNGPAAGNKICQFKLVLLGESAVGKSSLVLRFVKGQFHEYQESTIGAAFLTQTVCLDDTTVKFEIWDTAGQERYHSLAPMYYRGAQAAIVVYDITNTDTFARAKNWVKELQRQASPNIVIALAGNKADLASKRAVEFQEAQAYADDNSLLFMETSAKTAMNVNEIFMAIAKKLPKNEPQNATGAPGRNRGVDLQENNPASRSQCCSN
inactive: bafetinib -0.005 | [1] -0.021 | nilotinib 0.019 | [2] -0.019 | dasatinib 0.014 | [3] -0.003 | [4] 0.043 | [5] -0.027 | tipifarnib 0.006 | mubritinib 0.031 | [6] 0.092 | [7] 0.041 | [8] 0.017 | [9] 0.051 | entinostat 0.007 | vorinostat -0.001 | citarinostat -0.004 | silmitasertib -0.009 | [10] 0.049 | [11] -0.028

RUNX1 isoform 8 (UniProt Q01196)
UniProt Q01196, sequence (Q01196 whole entry, looked up): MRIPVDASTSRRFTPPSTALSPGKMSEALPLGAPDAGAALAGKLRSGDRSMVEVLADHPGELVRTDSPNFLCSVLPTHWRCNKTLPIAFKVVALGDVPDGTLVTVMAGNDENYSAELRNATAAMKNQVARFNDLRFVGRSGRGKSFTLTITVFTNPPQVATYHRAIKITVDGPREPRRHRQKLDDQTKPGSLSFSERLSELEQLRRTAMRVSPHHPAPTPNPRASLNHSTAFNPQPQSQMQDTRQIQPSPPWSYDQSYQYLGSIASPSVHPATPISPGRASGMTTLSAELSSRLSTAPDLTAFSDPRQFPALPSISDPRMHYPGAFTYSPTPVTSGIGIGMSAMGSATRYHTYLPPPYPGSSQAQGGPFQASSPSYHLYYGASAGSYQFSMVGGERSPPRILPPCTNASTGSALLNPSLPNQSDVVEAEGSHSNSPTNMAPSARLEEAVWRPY
inactive: bafetinib -0.149 | [1] -0.224 | nilotinib -0.07 | [2] -0.281 | dasatinib -0.082 | [3] -0.209 | [5] -0.104 | tipifarnib 0.001 | mubritinib 0.01 | [6] -0.027 | [7] 0.03 | [8] -0.092 | [9] 0.187 | entinostat -0.16 | vorinostat 0.321 | citarinostat -0.249 | silmitasertib 0.119 | [10] 0.082 | [11] 0.051
